For 39 molecules, relative cell viability results are on record in the supplement of paper PMC9588786.

Where “and” joins values, the source holds several entries; their conditions need not be identical. Equal entries are not always repeated. ± gives the standard deviation of the averaged measurements.
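Note: viability read as CCK-8 absorbance at 450 nm in cells co-exposed to the GPX4 inhibitor RSL3, relative to a 0.01% DMSO vehicle control.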

The subject of the assay is HT-1080. The assay can be described thus: relative cell viability with RSL3 co-treatment (fraction of control); higher = stronger protection from RSL3-induced ferroptosis (higher viability). The note with it: 10 µM.
Take `O=C(c1ccc(F)c(F)c1Nc1ccc(I)cc1F)N1CC(O)([C@@H]2CCCCN2)C1` [Cobimetinib (GDC-0973, RG7420)]: the relative cell viability came out at 0.797 ± 0.032.
The same measure for `CS(=O)(=O)c1ccc(-c2cnc(N)c(C(=O)Nc3ccccc3)n2)cc1`: 0.713 ± 0.05; for `O=C(Nc1ccc(-c2ccnc(Nc3ccc(N4CCOCC4)cc3)n2)cc1)C1CCCN1` (centres undefined): 0.443 ± 0.1.
The same measure for `C#Cc1cccc(Nc2ncnc3cc(OC)c(OCCCCCCC(=O)NO)cc23)c1`: 0.793 ± 0.046; for `O=C(Nc1ccccc1C(=O)NC1CCCCNC1=O)c1cc2ccccc2s1` (centres undefined): 0.803 ± 0.011.
The result for `O=c1cc(-c2cccc3c2Sc2ccccc2S3)oc(N2CCOCC2)c1` reads 0.57 ± 0.21.
As to `COc1cc2ncc(-c3ccccc3)nc2cc1OC` [Tyrphostin AG 1296], the relative cell viability came out at 0.567 ± 0.11.
The same measure for `Cc1cn(-c2cc(NC(=O)c3ccc(C)c(Nc4nccc(-c5cccnc5)n4)c3)cc(C(F)(F)F)c2)cn1` [Nilotinib (AMN-107)]: 0.507 ± 0.021; for `O=c1[nH]nc(Sc2ncc([N+](=O)[O-])s2)n1-c1ccc2c(c1)OCCO2`: 0.533 ± 0.045.
The result for `CCN1CCN(Cc2ccc(-c3cc4c(N[C@H](C)c5ccccc5)ncnc4[nH]3)cc2)CC1` reads 0.49 ± 0.02; that for `O=C(NCc1ccccc1)c1csc(Nc2ccncn2)n1` [Thiazovivin], 0.557 ± 0.24.
Take `COc1ccc2c(Oc3ccc(NC(=O)c4c(C)n(CC(C)(C)O)n(-c5ccccc5)c4=O)nc3)ccnc2c1`: the relative cell viability was 0.76 ± 0.052.
The result for `O=S(=O)(NCCNC/C=C/c1ccc(Br)cc1)c1cccc2cnccc12` reads 0.577 ± 0.045.
In the case of `Fc1cc(-c2cccc3ncc(-c4cnn(C5CCNCC5)c4)nc23)cc(F)c1CN1CCOCC1`, the relative cell viability was 0.787 ± 0.058.
The result for `C=CC(=O)Nc1cccc(Sc2nc(Nc3ccc(N4CCN(C)CC4)cc3)ncc2Cl)c1` reads 0.423 ± 0.035; that for `C[C@]1(O)C[C@@H](c2nc(-c3ccc4ccc(-c5ccccc5)nc4c3)c3c(N)nccn32)C1` [Linsitinib (OSI-906)], 0.587 ± 0.029; that for `C=CC(=O)Nc1cccc(Oc2nc(Nc3ccc(N4CCN(C)CC4)cc3OC)ncc2Cl)c1`, 0.927 ± 0.04.
The result for `CN(C[C@@H]1COCCO1)S(=O)(=O)Nc1ccc2ccc3ncc(-c4cnn(C)c4)cc3c(=O)c2c1` reads 0.657 ± 0.25; that for `CC[C@H](Nc1ncnc2[nH]cnc12)c1nc2cccc(F)c2c(=O)n1-c1ccccc1` [Idelalisib (CAL-101, GS-1101)], 0.753 ± 0.031; that for `Cc1cc(Nc2cc(N3CCN(C)CC3)nc(Sc3ccc(NC(=O)C4CC4)cc3)n2)n[nH]1` [Tozasertib (VX-680, MK-0457)], 0.71 ± 0.01.
The result for `O=C(NC[C@H](O)CO)c1ccncc1Nc1ccc(I)cc1F` reads 0.803 ± 0.076.
Turning to `Cc1cnc(Nc2ccc(N3CCN(C)CC3)cc2)nc1Nc1cccc(S(=O)(=O)NC(C)(C)C)c1`, the relative cell viability was 0.223 ± 0.061.
As to `NC(=O)Nc1cc(-c2cccc(F)c2)sc1C(=O)N[C@H]1CCCNC1`, the relative cell viability came out at 0.55 ± 0.01.
The result for `C[C@@H](Oc1cc(-n2cnc3ccc(CN4CCN(C)CC4)cc32)sc1C(N)=O)c1ccccc1C(F)(F)F` reads 0.573 ± 0.042; that for `C=CC(=O)Nc1cccc(Nc2nc(Nc3ccc(Oc4ccnc(C(=O)NC)c4)cc3)ncc2F)c1`, 0.6 ± 0.056; that for `C[C@@H](NC(=O)c1ncnc(N)c1Cl)c1ncc(C(=O)Nc2cc(C(F)(F)F)c(Cl)cn2)s1`, 0.6467 ± 0.0058.
The same measure for `C=CC(=O)Nc1cccc(Nc2nc(Nc3ccc(N4CCN(C(C)=O)CC4)cc3OC)ncc2C(F)(F)F)c1` [Rociletinib (CO-1686, AVL-301)]: 0.573 ± 0.2.
The result for `N#Cc1c(Oc2ccc(F)c(NC(=O)Cc3cccc(C(F)(F)F)c3)c2)ccc2nc(NC(=O)C3CC3)sc12` reads 0.797 ± 0.032; that for `Cc1[nH]nc2ccc(-c3cncc(OC[C@@H](N)Cc4ccccc4)c3)cc12`, 0.59 ± 0.02.
On to `C=CC(=O)Nc1cccc(Nc2nc(Nc3ccc(NC4CN(CCF)C4)cc3OC)ncc2C(F)(F)F)c1`, for which the relative cell viability was 0.443 ± 0.068.
The same measure for `O=C(/C=C/c1ccc(O)c(O)c1)c1ccc(O)cc1O` [Butein]: 0.74 ± 0.075; for `CCc1cc(Nc2nccc(-c3c(-c4ccc(OC)c(C(=O)Nc5c(F)cccc5F)c4)nc4ccccn34)n2)c(OC)cc1N1CCC(N2CCN(S(C)(=O)=O)CC2)CC1`: 0.55 ± 0.01.
Regarding `Cc1ccc(NC(=O)c2cccc(N(C)C)c2)cc1NC(=O)c1ccc(O)cc1`, the relative cell viability turned out to be 0.587 ± 0.15.
The same measure for `COC(=O)c1ccc2c(c1)NC(=O)/C2=C(\Nc1ccc(N(C)C(=O)CN2CCN(C)CC2)cc1)c1ccccc1` [Nintedanib (BIBF 1120)]: 0.9 ± 0.12; for `CN(c1ncccc1CNc1nc(Nc2ccc3c(c2)CC(=O)N3)ncc1C(F)(F)F)S(C)(=O)=O`: 0.763 and 0.527; for `CC(=O)c1c(C)c2cnc(Nc3ccc(N4CCNCC4)cn3)nc2n(C2CCCC2)c1=O`: 0.623 ± 0.074.
The same measure for `CO[C@H]1C[C@@H]2CC[C@@H](C)[C@@](O)(O2)C(=O)C(=O)N2CCCC[C@H]2C(=O)O[C@H]([C@H](C)C[C@@H]2CC[C@@H](OC(=O)C(C)(CO)CO)[C@H](OC)C2)CC(=O)[C@H](C)/C=C(\C)[C@@H](O)[C@@H](OC)C(=O)[C@H](C)C[C@H](C)/C=C/C=C/C=C/1C`: 0.367 ± 0.11.
The same measure for `CC1(C)CNc2cc(NC(=O)c3cccnc3NCc3ccncc3)ccc21` [Motesanib Diphosphate (AMG-706)]: 0.533 ± 0.21; for `CCNc1nc(Nc2cc(F)c(C(=O)N3CCOCC3)cc2OC)ncc1C(F)(F)F`: 0.69 ± 0.089.
